HCMV antiviral – blocks human cytomegalovirus replication. HFF cells, HCMV-luciferase reporter, 72 h; hits give low values. activity change, negative = inhibition, % at 57.5 µM. 4.5% of 410,000 active. AID 1259415; in the data active = activity change below about -60%; inconclusive = no clear call, values can overlap the other calls; inactive = above about -39%
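Inhibition of viral replication was scored as loss of reporter luminescence in HFFs infected with HCMV-luciferase (MOI 1 PFU/cell) for 72 h; compounds tested at 2 doses, normalized to buffer and Salinomycin controls.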
FMDV inh – foot and mouth disease virus antiviral activity; 1.2% of 410,000 active; Potency, µM (series often up to 57.9 µM), inactives show at the highest dose activity change, negative = inhibition, most hits filed as inhibitors; FMDV antiviral cell-based qHTS; calls by dose curve; tested in HEK293T cells; note: read-out not given here; potency is the fitted concentration of half-maximal effect; nearly all actives have a fitted effect of over 45% in size
VACV Venus inh – vaccinia inhibition (Venus reporter); 0.46% of 330,000 active; Vaccinia virus Venus reporter expression, fluorescence; Potency, µM (highest dose often 36.5 µM), without a hit: at the top dose activity change, negative = inhibition, most hits filed as inhibitors; AID 720580; calls by dose curve; tested in A549 cells; note: potency is the fitted concentration of half-maximal effect; nearly all actives have a fitted effect of over 30% in size
Sm TGR inh – inhibitors of Schistosoma mansoni thioredoxin glutathione reductase; Q962Y6; AID 485364; purified TGR, DTNB reduction, TNB absorbance 405 nm; 3% of 360,000 active; Potency, µM (series often up to 114 µM), for the others: at the highest dose activity change, negative = inhibition, hits mostly inhibitors; note: potency is the fitted concentration of half-maximal effect; nearly all actives have a fitted effect of over 60% in size
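First, TGR (20 nM dispensed) and NADPH were mixed with compound. Second, a 15 min room-temperature incubation followed. Third, further NADPH and then DTNB were added to start the reaction. Finally, TNB absorbance was monitored kinetically.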
VACV mCherry inh – vaccinia inhibition (mCherry reporter); Vaccinia virus mCherry reporter infection, fluorescence; Potency, µM (series often up to 36.5 µM), for inactives: top-dose activity change, negative = inhibition, actives largely listed as inhibitors; 0.63% of 310,000 active; AID 720579; calls by dose curve; tested in A549 cells; note: potency is the fitted concentration of half-maximal effect; nearly all actives have a fitted effect of over 35% in size
HCV inh – HCV inhibition; Potency, µM (doses to about 41.8 µM), for inactives: at the top dose activity change, negative = inhibition, most hits filed as inhibitors; 3.4% of 340,000 active; Huh7.5.1 HCVcc-Cre infection, luciferase reporter, 44 h; AID 651820; note: potency is the fitted concentration of half-maximal effect
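HCVcc-Cre virus at an moi near 0.5 was added right after compound to cells cultured 4 h from seeding (1,000 cells/well). Luciferase activity was determined 44 h later, 15 min after substrate addition at RT.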
Active calls of the source: *; i = inactive; ? = inconclusive; . = no result given; [ ] = remark or other dose. Compounds with a hit are over-represented: about 9.3% of the library has one in this group of screens. Unless noted, calls come from the whole dose curve; as a rule, active = well fitted curve in the direction sought with a large enough effect; inconclusive = small, poorly fitted or top-dose-only effect, or another doubt; inactive = no such curve, though single readings can be large; an effect the other way counts as inactive or inconclusive. % is set by controls: 0 for no effect and ±100 for the full control effect.

SMILES	HCMV antiviral	FMDV inh	VACV Venus inh	Sm TGR inh	VACV mCherry inh	HCV inh
COC(=O)c1c(-c2ccco2)csc1NC(=O)C1CC=CCC1C(=O)O (stereo not given)	12	53%	-8%	45µM*	.	12%
CC(=O)Nc1ccccc1C(=O)C(=O)O	-1	-4%	18%	5%	8%	9%
COC(=O)C(CC(=O)c1ccc(Br)cc1)n1nc(C)cc1C (stereo not given)	15	-9%	-3%	3.5µM*	i	8%
Cn1c(=O)n(CC(=O)OCc2ccccc2)c(=O)c2c1nc1n2CCCN1C1CCCCC1	-34	28µM*	-18%	.	.	4%
COc1ccccc1-c1nnc(SCC(=O)c2c(N)n(C3CC3)c(=O)[nH]c2=O)o1	3	-13%	.	-12%	.	31%
COc1ccc(N(CC(=O)N/N=C/c2ccc(F)cc2)S(=O)(=O)c2ccccc2)cc1	-69*	-2%	-23%	-4%	-31%	-3%
O=C(NC1CCN(Cc2ccccc2)CC1)c1ccc2c(c1)[nH]c(=O)n2Cc1ccc(F)cc1	-86*	?	?	4%	?	2.5µM*
CCOC(=O)NC(=O)CSc1ccc(S(=O)(=O)N2CCCCC2)cn1	-10	5%	.	.	.	-1%
Cc1ccc(CN(C(=O)COc2cccc([N+](=O)[O-])c2)c2ccccn2)o1	?	-10%	10%	50µM*	-7%	.
Cc1ccc(C)c(NC(=S)Nc2cccc3cnccc23)c1	-34	-21%	0%	?	?	?
CCCCOc1cccc(C(=O)Nc2cccc(-c3nc4ncccc4o3)c2C)c1	?	?	-22%	0%	-27%	.
NC(=O)CC(NC(=O)Cc1cccc2ccccc12)c1ccc(NCC2CC2)c([N+](=O)[O-])c1 (stereo not given)	22	3%	-7%	10%	i	11%
O=C(Nc1ccc(Oc2c(F)c(F)c(F)c(F)c2F)cc1)OC1CCN2Cc3ccccc3N=C12 (stereo not given)	.	20µM*	-13%	5%	-4%	3.2µM*
CCOC(=O)c1csc(N)c1-c1ccc([N+](=O)[O-])cc1	-71*	-16%	.	4%	.	?
COCCCCCCCCCCCC(=O)O	.	-1%[6.7 µM]	-10%[3.33 µM]	.	-2%[3.33 µM]	.
COc1ccc(C(=O)C[n+]2ccc3c(c2)nc(-c2cc(OC)c(OC)cc2OC)n3C)cc1	?	-7%	-7%	5%	i	17%
COc1ccccc1-c1cc(C(=O)N2CCN(c3ccccc3)CC2)no1	-7	59%	-14%	4%	-28%	9%
O=C(CSC1=NCCN1)NC(c1ccccc1)c1ccccc1	40	32µM*	-14%	16%	-5%	10µM*
CCCn1c(SCC(=O)Nc2nc(-c3ccc(OC)cc3)cs2)nc2c1c(=O)n(C)c(=O)n2C	20	?	-4%	-13%	7%	22%
COc1ccccc1N1CCN(C2CCCN(C(=O)C3=NN(C)C(=O)CC3)C2)CC1 (stereo not given)	7	-10%	-15%	0%	-26%	13%
COc1ccc(C(=O)Cn2cc([N+](=O)[O-])nc2C)cc1	-9	-3%	-5%	-1%	-3%	4%
O=C(COC(=O)c1cc([N+](=O)[O-])ccc1N1CCOCC1)Nc1cccc(F)c1	-4	40µM*	.	-1%	.	13µM*
CCCCn1c(SCC(=O)NCc2ccco2)nc2cc(S(N)(=O)=O)ccc21	-25	-7%	2%	50µM*	.	-22%
O=C(COc1ccc(S(=O)(=O)N2CCOCC2)cc1)NC1CCCCC1	33	-15%	.	-1%	.	-15%
CC(OC(=O)Cc1ccc(Cl)cc1)C(=O)NC1CCCCC1C (stereo not given)	-5	-17%	-10%	-11%	-11%	-6%
SMILES	HCMV antiviral	FMDV inh	VACV Venus inh	Sm TGR inh	VACV mCherry inh	HCV inh
Cc1cccc(NC(=O)C(C)OC(=O)c2ccccc2NS(=O)(=O)c2cc(C)c(C)c([N+](=O)[O-])c2)c1 (stereo not given)	-5	?	-22%	-12%	?	?
Cc1cccc2c(N)c3c(nc12)CCCC3 (tested in a mixture with another compound)	-33	-18%	.	.	.	?
CC(/C=C/c1ccco1)=N\NC(=O)c1cc(Cl)ccc1O	4	23%	-1%	8.9µM*	-15%	11%
CCOC(=O)C1=C(CCl)NC(=O)NC1c1ccc2c(c1)OCO2 (stereo not given)	-5	?	-21%	8.9µM*	-26%	?
CCOc1cc(C2c3c(-c4cc(C)ccc4O)n[nH]c3C(=O)N2CCCOC(C)C)ccc1O (stereo not given)	-68*	-6%	-7%[7.34 µM]	8%	-5%[7.34 µM]	.
CCC(=O)N1CCN(c2nc(-c3ccc(Cl)cc3)cs2)CC1	?	-13%	?	-3%	?	?
CC(=O)Oc1ccc(C(=O)Nn2cnnc2)cc1	-24	-11%	0%	.	-10%	7%
CC(C)Cn1c(N)c(C(=O)COC(=O)c2ccc(Br)cc2)c(=O)n(C)c1=O	-30	32µM*	.	.	.	?
Cc1ccc(S(=O)(=O)c2nc(-c3ccccc3F)oc2N2CCCCC2)cc1	-9	27%	-7%	45µM*	-12%	.
Cc1cc(C(=O)CN2CC(C)OC(C)C2)c(C)n1-c1ccccc1 (stereo not given)	42	26%	3%	45µM*	i	-14%
O=C(Nc1ccc(C(F)(F)F)cc1)C1CC(=O)N(c2ccc3c(c2)OCCO3)C1 (stereo not given)	-2	-1%	-5%	5%	.	-8%
O=[N+]([O-])c1cc(S(=O)(=O)C(F)(F)F)ccc1Sc1nc2ccccc2[nH]1	-103*	?	-12%	28µM*	-28%	?
CN(C(=O)CSc1nc2ccc(NC(=O)CCc3ccccc3)cc2s1)c1ccccc1	?	?	?	-10%	?	.
CC(Cl)C(=O)c1c[nH]c2ccccc12 (stereo not given)	-67*	-12%	-14%	-10%	-27%	-8%
COc1ccc(CC(=O)Nc2ccc(C#N)c(Cl)c2)cc1S(=O)(=O)N1CCOCC1	19	-23%	-24%	13µM*	-13%	?
CCc1nc(N2CCN(C(=O)c3ccco3)CC2)c(C#N)c2c1COC(C)(C)C2	-1	-21%	-27%	0%	?	22µM*
CCn1c(SCC(=O)Nc2oc(C)c3c(C)n[nH]c(=O)c23)nc2sc(C)c(C)c2c1=O	.	-19%	-8%	-9%	-20%	6%
COc1ccc(C2c3[nH]c4ccccc4c3CCN2CCCn2cccn2)c(F)c1 (stereo not given)	12	-17%	-15%	-29%	i	-22%
Cc1cc(C(=O)Nc2ccc(Nc3ccccc3)cc2)ccc1[N+](=O)[O-]	-21	-23%	?	-1%	i	11µM*
CCCCCC(C)NC(=O)c1cc(S(=O)(=O)N2CCCCC2)ccc1N1CCOCC1 (stereo not given)	-25	4%	.	-2%	.	-25%
